Measured values from PubChem BioAssay (NCATS).
Where “and” joins values, the source holds several entries; their conditions need not be identical. Equal values may be shown once. Inconclusive results are not listed. Unmarked numbers belong to inactive results. Calls of active or inactive are those of the source. Calls follow the shape of the dose curve; as a rule, active = well fitted cell-killing curve with a large enough effect; inconclusive = small, poorly fitted or top-dose-only effect, or effect the other way; inactive = flat fitted curve, though single readings scatter.

System: CAOV3
Assay: Primary qHTS to identify gynecologic anti-cancer compounds using libraries of approved drugs and bioactive compounds (AID 1345084); also: nearly all actives have a fitted effect of over 55% in size
Settings: Gynecologic cancer cell panel viability, ATPlite luminescence, 48 h; series mostly up to 57.5 µM; activity change, negative = cytotoxicity: at the top concentration
Source text: National Center for Advancing Translational Sciences [NCATS] Assay Overview: Chemotherapeutic drug responses vary from cancer to cancer and from patient to patient. These variations could be caused by a number of factors including patient genomic background, tumor mutations, tumor heterogeneity, and aspects of drug treatment. Chemotherapeutic drug resistance is also a common issue and can lead to ineffective treatment and patient death. Here we have profiled the cell killing effects of thousands of compounds to characterize the responses in three gynecological cancers, identify cancer-selective compounds, and understand the diversity of responses to these compounds from pan-cancer suppressors to single cell line selective compounds. In this assay, we screened a 7,914 compound drug library that included approved drug and bioactive compounds in six ovarian, three cervical, and […] placental cancer cell lines using the ATPlite assay for cell viability. […] The cervical cancer cell lines included HeLa, Ca Ski, and C-33 A. The placental cancer cell lines included JEG-3. HEK 293T cells were used as the control cell line to determine the selectivity index. ATPlite is a luminescence based assay reliant on the conversion of a luciferase substrate to light in the presence of ATP. As a cytotoxic compound will suppress growth and decrease the number of cells, the concentration of ATP will decrease, and less light signal will be detected in the well.
Assay Protocol Summary: 1,000 cells in 4 uL of media were dispensed into white, solid bottom 1536-well plates using a Multidrop Combi (Thermo Scientific). The Assay plates were incubated for 16 hours at 37 C with 5% CO2 in assay plates, followed by the addition of 23 nL of DMSO or drug dissolved in DMSO. Each compound was assayed in five concentrations (0.092, 0.46, 2.3, 11.5, and 57.5 uM), using the automated Wako 1536 Pin Tool workstation and incubated at 37 C with 5% CO2 48 hours. 4 uL of ATPlite, the ATP monitoring reagent, was then added to the each well of the assay plates using the Multidrop Combi reagent dispenser followed by incubation for 15 minutes at room temperature. The resulting luminescence was measured using the ViewLux plate reader.
% is scaled to controls: 0 for no effect and ±100 for the full control effect; potency is read from the fitted curve at half-maximal effect.

Row | SMILES | activity change, negative = cytotoxicity | Potency
1 | CNC(=O)c1ccc(C)c(-n2c(C)cc(OCc3ccc(F)cc3F)c(Br)c2=O)c1 | 1.16% | –
2 | NCCc1ccc(O)c(O)c1 | -1.92% | –
3 | CCc1cncnc1N1CCN(Cc2nc3ccc(C(F)(F)F)cc3[nH]2)CC1 | -0.407% | –
4 | CN(C)c1ccc(Nc2nc(N)n(C(=O)c3c(F)cccc3F)n2)cc1 | -1.4% | –
5 | CS(=O)(=O)c1ccc(C(=O)Nc2ccc(Cl)c(-c3ccccn3)c2)c(Cl)c1 | -16% | –
6 | CC1(C)Cc2c(-c3ccccc3)c(-c3ccc(Cl)cc3)c(CC(=O)O)n2C1 | -13.6% | –
7 | COc1ccc(CCN2CCN(CCCc3ccccc3)CC2)cc1OC | -5% | –
8 | CCOC(=O)C1=C[C@]2(CC)CCCN3CCc4c(n1c1ccccc41)[C@@H]32 | -5.46% | –
9 | CS(=O)(=O)c1cccc(CNc2nc(Nc3ccc4c(c3)CCC(=O)N4)ncc2C(F)(F)F)c1 | -22.7% | –
10 | O=NN(CCCl)C(=O)NCCCl | -9.14% | –
11 | C[C@@H]1CN(Cc2ccc(F)cc2)[C@@H](C)CN1C(=O)c1cc2c(C(=O)C(=O)N(C)C)cn(C)c2cc1Cl | 3.08% | –
12 | CCOC(=O)N1CCC(=C2c3ccc(Cl)cc3CCc3cccnc32)CC1 | -13.1% | –
13 | COc1cc2nccc(Oc3ccc(NC(=O)NC4CC4)c(Cl)c3)c2cc1C(N)=O | -30.2% | –
14 | CNC(=O)c1ccccc1Sc1ccc2c(/C=C/c3ccccn3)n[nH]c2c1 | – | 10 µM (active) and 8.91 µM (active)
15 | OC(CCN1CCCCC1)(c1ccccc1)C1CC2C=CC1C2 (stereo not given) | -2.5% | –
16 | O=C1CCCC2=C1C(c1[nH]ncc1Cl)N=C(Nc1nc3ccccc3o1)N2 (stereo not given) | 18.8% | –
17 | CN(C(=O)c1ccc(F)cc1C(F)(F)F)C1CCN(c2nnc(-c3ccnn3C)c3ccccc23)CC1 | 3.9% | –
18 | CC(C)(N)C(=O)N[C@H](COCc1ccccc1)C(=O)N1CCC2(CC1)CN(S(C)(=O)=O)c1ccccc12 | -0.828% | –
19 | CC[C@H](Nc1ncnc2nc[nH]c12)c1nc2cccc(F)c2c(=O)n1-c1ccccc1 | -6.79% [at 11.6 µM] | –
20 | Cc1n[nH]c(C)c1Cc1sc2c(c1C(=O)N1C[C@H](O)CO1)c(=O)n(C)c(=O)n2CC(C)C | -4.1% | –

Row | SMILES | activity change, negative = cytotoxicity | Potency
21 | NS(=O)(=O)c1cc2c(cc1Cl)NC=NS2(=O)=O | 14.5% | –
22 | CNC[C@H](O)c1cccc(O)c1 | 13.4% | –
23 | C[C@H](NC(=O)Cc1cc(F)cc(F)c1)C(=O)N[C@@H]1C(=O)N(C)c2ccccc2-c2ccccc21 | 0.369% | –
24 | Cc1cnc(NC(=O)C2=C(O)c3ccccc3S(=O)(=O)N2C)s1 | -4.01% | –
25 | CC(C[N+](C)(C)C)OC(N)=O (stereo not given) | 1.37% | –
26 | CCCC(CCC)C(=O)O | -3.23% | –
27 | COc1cc(Oc2ccnc3cc(OC)c(OC)cc23)ccc1NC(=O)NC(C)c1nccs1 (stereo not given) | -11.1% | –
28 | COc1ccccc1[C@H](c1cccc2ccccc12)[C@@](C)(C#N)C(=O)N1CCC(c2cccc(C(F)(F)F)c2)CC1 | -1.35% | –
29 | N=c1nc(N2CCCCC2)cc(N)n1O | 22.2% | –
30 | Cc1ccnc(NS(=O)(=O)c2ccc(NC(=O)Nc3ccc(S(=O)(=O)Nc4nccc(C)n4)cc3)cc2)n1 | 12.8% | –
31 | CCCS(=O)(=O)Nc1ccc(F)c(C(=O)c2c[nH]c3ncc(Cl)cc23)c1F | 7.81% | –
32 | O=c1n(CCCN2CCN(c3cccc(Cl)c3)CC2)nc2ccccn12 | 12.4% | –
33 | CC1(C)CNc2cc(NC(=O)c3cccnc3NCc3ccncc3)ccc21 | 11.5% | –
34 | CC(=O)Oc1ccccc1C(=O)O | 4.81% | –
35 | CCCCNc1cc(C(=O)O)cc(S(N)(=O)=O)c1Oc1ccccc1 | 0.841% | –
36 | O=C1CCc2cc(OCCCCc3nnnn3C3CCCCC3)ccc2N1 | 3.11% | –
37 | NC(N)=NC(=O)c1nc(Cl)c(N)nc1N | -24.8% | –
38 | CCc1cc(Nc2nccc(-c3c(-c4ccc(OC)c(C(=O)Nc5c(F)cccc5F)c4)nc4ccccn34)n2)c(OC)cc1N1CCC(N2CCN(S(C)(=O)=O)CC2)CC1 | 1.71% | –
39 | CC(C)NCC(O)COc1ccc(COCCOC(C)C)cc1 (stereo not given) | -5.19% | –
40 | O=C(c1cc(Cc2n[nH]c(=O)c3ccccc23)ccc1F)N1CCN(C(=O)C2CC2)CC1 | -6.7% | –
